14-3-3 PPI: 14-3-3 gamma protein interaction modulation. P61981. FP, 14-3-3gamma / TMR-pS259-Raf peptide binding. inhibition, % at 40 µM. 160,000 compounds, 0.19% hits. AID 422; in the data active means inhibition above about 30%;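 further: 0% = protein plus tracer without compound and 100% = blank with tracer alone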
Target sequence (P61981 whole entry, looked up): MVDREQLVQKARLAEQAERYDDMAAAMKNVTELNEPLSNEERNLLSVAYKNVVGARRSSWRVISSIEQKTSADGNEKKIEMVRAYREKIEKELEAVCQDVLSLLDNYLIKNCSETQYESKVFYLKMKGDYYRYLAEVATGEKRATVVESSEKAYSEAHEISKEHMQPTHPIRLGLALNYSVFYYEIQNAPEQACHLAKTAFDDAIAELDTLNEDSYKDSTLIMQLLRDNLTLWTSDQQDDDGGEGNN
* marks the source's active call; other numbers are inactive results; ! = repeats disagree. Only a selection was taken, and hits are over-represented in it overall.

How did O=C(NCc1ccco1)c1ccc2c(c1)ncn2-c1ccc(OCc2ccccc2)cc1 do in these assays?
14-3-3 PPI: -50.8

Results for CCOC(=O)C(=O)C(C#N)c1ccccc1 (stereo not drawn) ?
14-3-3 PPI: -6.8

Results for Cc1c(C(=O)NCc2ccccc2)oc2ccc(S(=O)(=O)N3CCC(C)CC3)cc12 ?
14-3-3 PPI: -6.6

How did COc1cccc(Oc2cc([N+](=O)[O-])cc3c2C(=O)Nc2ccccc2O3)c1 do in these assays?
14-3-3 PPI: 60.8*

Results for O=C(Cn1c(=S)[nH]c2ccccc2c1=O)NCC1CCCO1 (stereo not drawn) ?
14-3-3 PPI: -6.2

Results for Cc1ccc(C=Nc2sc3c(c2C#N)CCC3)cc1 ?
14-3-3 PPI: -30.8

How did CNc1ccc(OC)c2c1C(=O)c1ccccc1C2=O do in these assays?
14-3-3 PPI: -171.1

Results for O=C(Nc1cccc(C(F)(F)F)c1)c1ccc(N2C(=O)c3ccccc3C2=O)cc1 ?
14-3-3 PPI: -10.0

Results for O=C(NCc1ccccn1)c1cc(S(=O)(=O)N2CCOCC2)ccc1F ?
14-3-3 PPI: 113.6*

What do the screens show for `COc1ccc(-c2nc(CSCC(=O)NCC3CCCO3)c(C)o2)cc1OC` (stereo not drawn)?
14-3-3 PPI: -3.4

How did COC(=O)CSc1ccc2c3c(cccc13)C(=O)c1ccccc1-2 do in these assays?
14-3-3 PPI: 20.2

Results for O=c1c(-c2ccc3c(c2)OCCO3)coc2c(CN3CCOCC3)c(O)ccc12 ?
14-3-3 PPI: -11.6

What do the screens show for `CC(C)C1=CC23CCC4C(C)(C(=O)O)CCCC4(C)C2CC1C1C(=O)N(c2ccc(O)cc2)C(=O)C13` (stereo not drawn)?
14-3-3 PPI: -24.2

How did COc1ccc(N2C(=O)C3C4C=CC(C3C2=O)C2C3C(=O)N(c5ccc(OC)cc5)C(=O)C3C42)cc1 (stereo not drawn) do in these assays?
14-3-3 PPI: -0.9

How did Cc1nc2cc(C(=O)O)ccc2n1-c1ccccc1 do in these assays?
14-3-3 PPI: -2.8

How did O=C(CSC1=Nc2ccccc2C2=NC(Cc3ccccc3)C(=O)N12)c1ccccc1 (stereo not drawn) do in these assays?
14-3-3 PPI: -14.7

How did Cc1ccc(N=Cc2cc(-c3ccccc3)oc2S)c(C)c1 do in these assays?
14-3-3 PPI: 90.3*

Results for O=C(O)C1C2CCC(C2)C1C(=O)N1CCN(c2ccccc2F)CC1 (stereo not drawn) ?
14-3-3 PPI: 43.5*

Results for COc1cc(S(N)(=O)=O)c(OC)cc1Cl ?
14-3-3 PPI: -7.6

Results for Cc1ccc(S(=O)(=O)Nc2cc(C(=O)NCCc3ccccc3)ccc2N2CCCC2)cc1 ?
14-3-3 PPI: -20.5

How did COC(=O)c1c(C)oc2cc(Br)c(OC(=O)C(C)C)cc12 do in these assays?
14-3-3 PPI: -3.2

Results for CCc1ccc(S(=O)(=O)N2CCSC2c2ccccc2Cl)cc1 (stereo not drawn) ?
14-3-3 PPI: 3.2

What do the screens show for `Cc1cccc(C)c1NC(=O)C(NC(=O)CN1CC(=O)Nc2ccccc21)c1ccccc1` (stereo not drawn)?
14-3-3 PPI: -44.0

What do the screens show for `Cc1c(C(=O)NCc2ccccn2)oc2ccc(S(=O)(=O)N3CCOCC3)cc12`?
14-3-3 PPI: 128.7*

How did COc1ccc2c3c(cccc13)C(=O)c1ccccc1-2 do in these assays?
14-3-3 PPI: 32.5*

What do the screens show for `Clc1ccccc1N1CCN(c2ncnc3sc4c(c23)CCCC4)CC1`?
14-3-3 PPI: -19.6

What do the screens show for `CCC(=O)OCCNc1ccc2noc3c2c1C(=O)c1ccccc1-3`?
14-3-3 PPI: 140.7*

How did O=C(NC(=O)N1CCN(c2ccccc2F)CC1)c1ccccc1 do in these assays?
14-3-3 PPI: 2.4

How did O=C(O)c1cc(N2Cc3ccccc3C2)ccc1O do in these assays?
14-3-3 PPI: 80.7*

Results for COc1ccc(-n2c(C)cc(C(=O)CSc3nnc4ccccn34)c2C)cc1 ?
14-3-3 PPI: -5.4

What do the screens show for `COc1ccc(C2C3=C(CC(c4cccc([N+](=O)[O-])c4)CC3=O)Nc3ccccc3N2C(C)=O)cc1OC` (stereo not drawn)?
14-3-3 PPI: -9.7

What do the screens show for `CCOc1ccc(-n2c(=O)[nH]c3sc(C)c(C)c3c2=O)cc1`?
14-3-3 PPI: -10.2

How did O=C(c1ccc2nc3ccc(Cl)cc3c(=O)n2c1)N1CCCCC1 do in these assays?
14-3-3 PPI: -6.2

How did CCCSc1nnc2c(n1)OC(c1cccs1)Nc1ccc(Br)cc1-2 (stereo not drawn) do in these assays?
14-3-3 PPI: -26.0

Results for C=CCN=c1cc(-c2ccccc2)oc2ccc(C)cc12 ?
14-3-3 PPI: -12.1

Results for Cc1sc(NC(=O)c2cc3n(n2)C(C(F)(F)F)CC(c2cccs2)N3)c(C(=O)OC(C)C)c1C (stereo not drawn) ?
14-3-3 PPI: 0.8

How did CCN(C(=O)c1ccc2c(c1NCCO)C(=O)c1ccccc1C2=O)c1ccc(OC)cc1 do in these assays?
14-3-3 PPI: -255.3

Results for Cc1c(C)n(C(=O)CSc2n[nH]c(-c3ccccc3)n2)c2ccccc12 ?
14-3-3 PPI: -11.4

Results for NC1=CC(=O)c2cccc3cccc1c23 ?
14-3-3 PPI: 80.5*!

Results for COc1cc(NCCCC(C)N)c2ncccc2c1 (stereo not drawn) ?
14-3-3 PPI: 69.8*

Results for O=C(COc1ccccc1)Nc1c2c(nn1-c1cccc(Cl)c1)CS(=O)(=O)C2 ?
14-3-3 PPI: -13.7

How did CCCCSc1nnc2c(n1)OC(CC)Nc1ccc(Br)cc1-2 (stereo not drawn) do in these assays?
14-3-3 PPI: -35.4

What do the screens show for `O=C(O)c1ccc2c(c1)C1C=CCC1C(C(=O)O)N2` (stereo not drawn)?
14-3-3 PPI: 36.3*

How did Cc1ccc(N2C(=O)C(N3C(=O)c4cccc([N+](=O)[O-])c4C3=O)C2c2ccccc2F)cc1Cl (stereo not drawn) do in these assays?
14-3-3 PPI: -3.1

Results for Brc1cccc(C2C=C(c3ccc(I)cc3)Nc3ncnn32)c1 (stereo not drawn) ?
14-3-3 PPI: 2.8

How did O=C(O)C1CCCCN1S(=O)(=O)c1ccc(Cl)cc1 (stereo not drawn) do in these assays?
14-3-3 PPI: -12.3

Results for COc1cccc(CNC(=O)CCS(=O)(=O)c2ccc3c(c2)CC(C)N3C(C)=O)c1 (stereo not drawn) ?
14-3-3 PPI: -0.3

What do the screens show for `COc1cc(C=Nc2ccc(N(C)C(C)=O)cc2)ccc1OC(C)=O`?
14-3-3 PPI: 3.2

How did CCOC(=O)c1c(-c2ccccc2)csc1N=CC1C(=O)CCCC1=O do in these assays?
14-3-3 PPI: -23.6

How did CCn1c(C=Cc2ccc(O)cc2)nc2ccccc2c1=O do in these assays?
14-3-3 PPI: -13.5

Results for O=C(Oc1cccc(Br)c1)c1ccc(C=Nc2ccc(N3CCOCC3)cc2)cc1 ?
14-3-3 PPI: -1.1

How did CC1=C(C(=O)Nc2ccccc2)C(c2ccc([N+](=O)[O-])cc2)NC(=S)N1 (stereo not drawn) do in these assays?
14-3-3 PPI: 3.5

Results for CN1CCc2c(sc(/N=C/c3cccs3)c2C(N)=O)C1 ?
14-3-3 PPI: -37.5

What do the screens show for `COc1cccc(Oc2coc3c(CN4CCOCC4)c(O)ccc3c2=O)c1`?
14-3-3 PPI: -1.4

How did CC1(C)C(N(O)C(=O)Nc2ccccc2)N(c2cccc(Cl)c2)C(=O)N1O (stereo not drawn) do in these assays?
14-3-3 PPI: -5.9

How did COC(=O)c1ccc(C(=O)OC)c(NC(=O)c2ccc(OC(C)=O)cc2)c1 do in these assays?
14-3-3 PPI: 13.3

What do the screens show for `Cc1nc2ccc(C(=O)O)cc2c2c1CC(C)S2` (stereo not drawn)?
14-3-3 PPI: 73.4*

How did CN(c1ccc(C(=O)NCc2ccccc2)cc1)S(=O)(=O)c1ccccc1 do in these assays?
14-3-3 PPI: -4.2

Results for COc1ccccc1-c1coc2c(CN3CCOCC3)c(O)ccc2c1=O ?
14-3-3 PPI: 30.3*

What do the screens show for `COc1ccc(OC)c(NC(=O)COc2ccccc2C(C)C)c1`?
14-3-3 PPI: -2.2

Bioassay records from PubChem BioAssay.
